LDHA inh: qHTS assay for inhibitors of human lactate dehydrogenase; L-lactate dehydrogenase A chain (Homo sapiens), P00338; activity change, % (values are at about 110 or 230 µM); purified LDHA, NADH/diaphorase-resazurin fluorescence; active compounds read low; 480,000 compounds, 0.15% hits; in the data active = activity change below about -30%; inconclusive = mostly about -25% to -30%;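 also: plate controls were DMSO wells for no effect and wells without enzyme for full effect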
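Enzyme activity of human lactate dehydrogenase 5 (2 nM; 0.06 mM NADH, 0.2 mM pyruvate, 5 min, RT) is measured via a resazurin/diaphorase fluorescence readout of residual NADH.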
A549 tox-1: Nrf2 qHTS screen for inhibitors: counterscreen for cytotoxicity | A549 ARE-Fluc cells, CellTiter-Fluor viability, 18-24 h | Potency, µM (top dose mostly 46 µM), inactives show top-dose activity change, negative = cytotoxicity, most hits filed as inhibitors | 390,000 compounds, 0.16% hits; also: potency is read from the fitted curve at half-maximal effect; % is scaled to controls: 0 for no effect and ±100 for the full control effect
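A549 ARE_Fluc cells in 5% FBS OPTI-MEM were exposed to compounds in concentration-response for 18-24 h at 37 deg C. Viability was read by CellTiter-Fluor fluorescence (Ex 405/Em 525) after 30 min, before the luciferase read.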
ERG-DNA inh: qHTS for Small Molecule Inhibitors of the ERG Ets/DNA interaction. Transcriptional regulator ERG (Homo sapiens), P11308. fluorescence polarization, His-ERG Ets domain / labelled DNA. Potency, µM (titrated, usually from 76.9 µM), for the others: at the top dose FP activity, negative = inhibition, usual class: inhibitors. 370,000 compounds, 0.028% hits. AID 624246, 2012; active = well fitted inhibition curve with a large enough effect in the polarisation, with a control signal flat; inconclusive = small, poorly fitted or top-dose-only effect, or effect the other way, or a change in a side signal; inactive = no such curve, though single readings can be large or run the other way; the % refers to the polarisation;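 also: polarization taken with two DNA probes labelled with fluorescein and Texas red; potency is read from the fitted curve at half-maximal effect; % of control where 0% means no effect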
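His-tagged ERG Ets domain (1 uM in the protein solution; 300mM KCl, 50mM Tris-HCl, 1mM EDTA, 1mM DTT, pH 7.5) received compound, then a probe mix of 5 nM fluorescein-DNA and 100nM Texas-615-DNA. Fluorescence polarization was read for both dyes.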
ALOX12 inh: Primary qHTS assay for inhibitors of human arachidonate 12S-lipoxygenase (ALOX12): Round 2 | Polyunsaturated fatty acid lipoxygenase ALOX12 (Homo sapiens), P18054 | purified 12hLO, xylenol orange hydroperoxide absorbance | Potency, µM (titrated, usually from 108 µM), for the others: at the top dose activity change, negative = inhibition, actives largely listed as inhibitors | 580,000 compounds, 1.1% hits; also: potency is read from the fitted curve at half-maximal effect; % is scaled to controls: 0 for no effect and ±100 for the full control effect
Target sequence (P18054 whole entry, looked up): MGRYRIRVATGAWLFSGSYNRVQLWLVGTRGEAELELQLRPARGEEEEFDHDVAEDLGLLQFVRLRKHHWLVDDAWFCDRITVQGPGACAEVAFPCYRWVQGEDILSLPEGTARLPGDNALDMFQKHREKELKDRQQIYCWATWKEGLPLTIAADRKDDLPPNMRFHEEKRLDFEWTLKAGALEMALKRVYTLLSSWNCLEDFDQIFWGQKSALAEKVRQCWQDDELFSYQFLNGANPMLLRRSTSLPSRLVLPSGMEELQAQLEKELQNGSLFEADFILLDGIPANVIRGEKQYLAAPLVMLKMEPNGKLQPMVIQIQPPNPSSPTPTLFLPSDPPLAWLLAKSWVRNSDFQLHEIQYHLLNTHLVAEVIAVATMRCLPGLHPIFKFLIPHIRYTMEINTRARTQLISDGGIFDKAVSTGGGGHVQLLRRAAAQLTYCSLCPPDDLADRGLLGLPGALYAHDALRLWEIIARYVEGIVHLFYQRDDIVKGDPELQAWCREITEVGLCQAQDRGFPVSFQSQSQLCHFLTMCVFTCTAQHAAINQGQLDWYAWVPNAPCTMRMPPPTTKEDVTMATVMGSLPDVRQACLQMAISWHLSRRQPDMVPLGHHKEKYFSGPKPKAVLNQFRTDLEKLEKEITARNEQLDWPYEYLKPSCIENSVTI
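Purified human 12hLO at 150 nM in 25 mM Hepes, 0.01% Triton X-100, pH 7.0, preincubated 15 min at room temperature with compound. Reaction started with 40 uM arachidonic acid, 30 min at room temperature. Hydroperoxide measured by Fe-xylenol orange, 573/405 nm absorbance ratio.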
Nrf2 activator: qHTS of Nrf2 Activators; AREc32 ARE-luciferase reporter (MCF7-derived line), luminescence, 24 h; Potency, µM (titrated, usually from 46.1 µM), for the others: at the highest dose activation, hits mostly activators; 410,000 compounds, 0.31% hits; AID 624171, 2012; also: potency is read from the fitted curve at half-maximal effect; % of control where 0% means no effect; nearly all actives have a fitted effect of over 65% in size
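Quantitative high-throughput format: AREc32 reporter cells, 1000 per well, received compound by pin transfer and were incubated 24 hr at 37 deg C, 5% CO2, before Steady-Glo luminescence detection.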
Nrf2 block: Nrf2 qHTS screen for inhibitors | 360,000 compounds, 2.1% hits | A549 ARE-Fluc reporter, luciferase luminescence, 18-24 h | Potency, µM (top dose mostly 46 µM), without a hit: top-dose activity change, negative = inhibition, most hits filed as inhibitors; also: potency is read from the fitted curve at half-maximal effect; % is scaled to controls: 0 for no effect and ±100 for the full control effect; nearly all actives have a fitted effect of over 60% in size
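Two sequential reads on A549 ARE_Fluc cells exposed to compound for 18-24 h: a CellTiter-Fluor fluorescence read for viability, then a luciferase luminescence read for Nrf2/ARE activity.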
FLuc enzyme inh: Nrf2 qHTS screen for inhibitors: Purified Fluc Biochemical Counterscreen for Hit Validation | AID 720522, 2013 | shares compounds with Nrf2 block | 1,400 compounds, 4% hits | purified firefly luciferase, luminescence inhibition | Potency, µM (top dose mostly 57.5 µM), inactives show at the top dose activity change, negative = inhibition, most hits filed as inhibitors; also: potency is read from the fitted curve at half-maximal effect; % is scaled to controls: 0 for no effect and ±100 for the full control effect; nearly all actives have a fitted effect of over 65% in size
A549 tox-2: Nrf2 qHTS screen for inhibitors: A549 ARE-Fluc Cytotoxicity Counterscreen for Hit Validation; shares compounds with Nrf2 block; A549 ARE-Fluc cells, cytotoxicity counterscreen; Potency, µM (titrated, usually from 46.1 µM), without a hit: top-dose activity change, negative = cytotoxicity, actives largely listed as inhibitors; 1,400 compounds, 2% hits;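 also: potency is read from the fitted curve at half-maximal effect; cells exposed to compounds for 18 to 24 hours; % is scaled to controls: 0 for no effect and ±100 for the full control effect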
ARE-Fluc inh: Nrf2 qHTS screen for inhibitors: Nrf2 A549 ARE-Fluc Confirmation Assay for Hit Validation. shares compounds with Nrf2 block. A549 ARE-firefly luciferase reporter, luminescence. Potency, µM (doses to about 46.1 µM), inactives show at the highest dose activity change, negative = inhibition, most hits filed as inhibitors. 1,400 compounds, 74% hits; also: potency is read from the fitted curve at half-maximal effect; % is scaled to controls: 0 for no effect and ±100 for the full control effect; nearly all actives have a fitted effect of over 65% in size
An asterisk follows results filed as active; ? = inconclusive; . = not tested or not shown; ! = a repeat was not active; [ ] = remark or other dose. Shown are actives, neighbours in structure and some others; about 2.7% of the full set was active somewhere. Unless noted, calls follow the shape of the dose curve; as a rule, active = well fitted curve in the direction sought with a large enough effect; inconclusive = small, poorly fitted or top-dose-only effect, or another doubt; inactive = no such curve, though single readings can be large; an effect the other way counts as inactive or inconclusive.

SMILES	LDHA inh	A549 tox-1	ERG-DNA inh	ALOX12 inh	Nrf2 activator	Nrf2 block	FLuc enzyme inh	A549 tox-2	others
C=CCNC(=O)C(C)OC(=O)c1cn(C)c2ccccc12 (stereo not drawn)	6	.	.	9%	.	.	.	.
C=CC[C@@H](CC(=O)N(CCO)Cc1ccccc1)C(=O)NC[C@@H](OC(=O)[C@@H](CC=C)CC(=O)OC(C)(C)C)c1ccccc1	9	-27%	-13%	-2%	-1%	?	.	.
N#Cc1cc2c(nc1SCC(=O)Nc1ccc(C(F)(F)F)cc1)C1CCN2CC1	-10	-11%	2%	-26%	0%	8.2µM*	1%	-3%	ARE-Fluc inh=12µM*
CC(=O)OC1CC[C@]2(C#N)[C@H]3CC[C@]4(C)[C@H](C5C=CC(=O)O5)CCC4(O)C3CCC2(O)C1 (stereo partly drawn)	-1	-15%	7%	-4%	-5%	5.2µM*	-2%	?	ARE-Fluc inh=6.5µM*
Cc1nc(-c2cccs2)cc([C@H]2CN3CC[C@H]2C[C@@H]3CNS(=O)(=O)c2ccccc2)n1	.	.	.	8%	.	.	.	.
COc1ccc(N2C(=O)NC(=O)/C(=C/c3ccc([N+](=O)[O-])s3)C2=O)cc1	6	?	7%	-73%	13%	-7%	.	.
COc1ccccc1C(=O)Nc1ccc2nc(SCC(=O)N3CCCc4ccccc43)sc2c1	4	-6%	1%	-17%	4%	18µM*	.	.
CCCn1c(C)c(C(=O)NCC2CC2)c2cc(OC)ccc21	-3	.	.	-2%	.	.	.	.
COc1ccccc1N1C(=O)NC(=O)/C(=C/c2ccc3c4c(cccc24)CC3)C1=O	-21	7%	5%	50µM*	4%	9%	.	.
CCOc1ccc2nc(N=Nc3c(O)[nH]c(=O)[nH]c3=O)sc2c1	1	?	0%	-28%	0%	-1%	.	.
CNC(=O)c1ccc(NC(=O)COC(=O)c2cn(C)c3ccccc23)cc1	7	.	.	?	.	.	.	.
CC(=O)c1cn(Cc2ccccc2C#N)c2ccccc12	-5	?	-3%	-7%	1%	1µM*	3%	-12%	ARE-Fluc inh=-34%
Nc1c(C(=O)Nc2ccc(Cl)c(C(F)(F)F)c2)sc2nc3c(cc12)N1CCC3CC1	-8	-23%	8%	-43%	1%	6.5µM*	-17%	?	ARE-Fluc inh=7.3µM*
COC(=O)C1=C(c2ccc(-c3ccccc3)c(F)c2)C[C@@H]2CC[C@H]1N2C(=O)NCCCOC(C)C	1	-23%	-6%	27%	0%	16µM*	.	.
Cc1cc(NC(=O)c2cc(-c3cccc(Cl)c3)on2)nn1Cc1ccc(Cl)cc1	-9	-3%	2%	?	-1%	2.6µM*	-2%	-14%	ARE-Fluc inh=21µM*
COc1ccc(CN2CCN(C(=O)Cn3c(=O)oc4cc(Cl)ccc43)CC2)c(OC)c1OC	4	?	12%	0%	5%	2.9µM*	-1%	-9%	ARE-Fluc inh=?
COc1ccccc1N1C(=O)NC(=O)/C(=C/c2ccc([N+](=O)[O-])s2)C1=O	19	?	42%	?	4%	-1%	.	.
O=c1cccc2n1CC1CC2CN(Cc2cccc(Cl)c2Cl)C1 (stereo not drawn)	0	-4%	-3%	-5%	2%	21µM*	.	.
C[C@H]1CCC/C=C/C2C[C@H](O)C[C@H]2[C@H](O)/C=C/C(=O)O1 (stereo partly drawn)	.	.	.	-2%[176 µM]	.	.	.	.
C[C@H]1CCC/C=C/[C@@H]2C[C@H](O)C[C@H]2[C@H](O)/C=C/C(=O)O1	-14	?	3%	12%	1%	0.23µM*!	1%	?
CCCc1cc(C(=O)N2C[C@@H](c3ccc(F)cc3)[C@@H]3[C@H]2C2CCN3CC2)n[nH]1	.	.	.	38%	.	.	.	.
O=C1NC(=O)N(CCc2ccc(F)cc2)C(=O)/C1=C/c1cccs1	-7	-16%	62%	?	0%	5%	.	.
Cc1ccc(N2C(=O)/C(=C/N3CCN(C(=O)c4ccco4)CC3)C(=O)NC2=S)cc1C	-6	-27%	1%	40µM*	0%	?	.	.
CC1OC(OC2CC(O)C3(CO)C4C(O)CC5(C)C(C6=CC(=O)OC6)CCC5(O)C4CCC3(O)C2)C(O)C(O)C1O (stereo not drawn)	-7	?	16%	4%	-5%	0.058µM*	0%	?	ARE-Fluc inh=0.033µM*
CCN1CCN(c2nc3ccccc3s2)CC1	-2	0%	4%	15%	-1%	4%	.	.
SMILES	LDHA inh	A549 tox-1	ERG-DNA inh	ALOX12 inh	Nrf2 activator	Nrf2 block	FLuc enzyme inh	A549 tox-2	others
N#Cc1cc2c(nc1SCC(=O)Nc1ccc(Cl)c(C(F)(F)F)c1)C1CCN2CC1	-1	-19%	-5%	-29%	0%	7.3µM*	-1%	-30%	ARE-Fluc inh=7.3µM*
Cn1cc(C(=O)OCC(=O)NC2CC2)c2ccccc21	6	.	.	17%	.	.	.	.
COc1cc2nc(CN3CC=C(c4ccccc4)CC3)[nH]c(=O)c2cc1OC	4	?	-8%	41%	0%	2.3µM*	-3%	?
O=C1NC(=O)N(c2ccccc2)C(=O)/C1=C/c1ccoc1	1	11%	8%	?	-1%	16%	.	.
COc1ccc(OC)c(NC(=O)Cn2cc(C(=O)c3ccccc3F)c3ccccc32)c1	-2	-7%	1%	-28%	4%	14%	.	.
C=CCN1C(=O)/C(=C/c2cccs2)C(=O)NC1=S	?	-3%	16%	45µM*	0%	1%	.	.
CN(C)c1ccc(/C=C2\C(=O)NC(=O)N(CCc3ccc(F)cc3)C2=O)cc1	1	10%	29%	16µM*	2%	15%	.	.
Cc1ccc(/C=C2\C(=O)NC(=S)N(c3ccc(F)cc3)C2=O)o1	2	2%	26%	?	6%	-10%	.	.

Screening results: PubChem BioAssay, National Center for Advancing Translational Sciences (NCATS)
